Here are results for 8 molecules from PubChem BioAssay (Tox21).

Experiment [1] can be described thus: qHTS assay to identify small molecule antagonists of the glucocorticoid receptor (GR) signaling pathway - cell viability counter screen (AID 720693). Also: nearly all actives have a fitted effect of over 55% in size.
A short description of experiment [2]: qHTS assay for identifying genotoxic compounds that show differential cytotoxicity against isogenic chicken DT40 cell lines with known DNA damage response pathways - wild type cell line (AID 743012). Also: nearly all actives have a fitted effect of over 60% in size. In outline:
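Cells (DT40 wild type, 300/well) are treated with DMSO-dissolved compounds after a ~0.5 h pre-incubation and kept 40 h at 37 C/5% CO2. Viability is then measured by CellTiter-Glo luminescence following 30 min at room temperature.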
(Quantitative high-throughput screening tests each substance at several concentrations.)

The nature of experiment [3]: qHTS assay for identifying genotoxic compounds that show differential cytotoxicity against isogenic chicken DT40 cell lines with known DNA damage response pathways - Rev3 mutant cell line (AID 743014). Also: nearly all actives have a fitted effect of over 55% in size.
Experiment [4] is described as follows: qHTS assay for identifying genotoxic compounds that show differential cytotoxicity against isogenic chicken DT40 cell lines with known DNA damage response pathways - Rad54/Ku70 mutant cell line (AID 743015). Also: nearly all actives have a fitted effect of over 60% in size.
Experiment [5] in a line: qHTS assay to identify small molecule antagonists of the androgen receptor (AR) signaling pathway - cell viability counter screen (AID 743033; also: nearly all actives have a fitted effect of over 45% in size).
Experiment [6] can be described thus: qHTS assay to identify small molecule antagonists of the androgen receptor (AR) signaling pathway using the MDA cell line - cell viability counter screen (AID 743041; also: nearly all actives have a fitted effect of over 45% in size). Summed up: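 MDA-kb2 AR-luc cells (MMTV-luciferase, AR/GR responsive) treated with compounds plus R1881 agonist for 16 h at 37C. CellTiter-Fluor added at 15.5 h; fluorescence read after 30 min in the same wells.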

A short description of experiment [7]: qHTS assay to identify small molecule antagonists of the thyroid receptor (TR) signaling pathway - cell viability counter screen (AID 743064). Also: nearly all actives have a fitted effect of over 50% in size. In outline:
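In-well cytotoxicity read by CellTiter-Fluor (30 min, 37 C) following 23.5 h exposure of GH3 cells bearing a TRE-luciferase sensor. Compounds were added alongside 1 nM (final) T3 to drive TR transactivation.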

The nature of experiment [8]: qHTS assay to identify small molecule antagonists of the thyroid receptor (TR) signaling pathway (AID 743065). Also: nearly all actives have a fitted effect of over 55% in size. In outline:
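GH3.TRE-Luc rat pituitary cells (two TREs driving luciferase) were dosed with compound, then stimulated with 1 nM T3 (final) for 23.5 h at 37 C. ONE-Glo luminescence was the read-out, with CellTiter-Fluor fluorescence as the cytotoxicity counter-screen.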

Experiment [9] concerns thyroid hormone receptor (rat, GH3 cells). Put plainly: qHTS assay to identify small molecule agonists of the thyroid receptor (TR) signaling pathway (AID 743066; calls by dose curve).
Experiment [10] in a line: qHTS assay to identify small molecule antagonists of the estrogen receptor alpha (ER-alpha) signaling pathway - cell viability counter screen (AID 743074; calls by dose curve;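 also: HEK293 cells carrying ER-alpha-UAS-bla reporter stimulated with 17beta-estradiol; nearly all actives have a fitted effect of over 45% in size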).
A short description of experiment [11]: qHTS assay to identify small molecule antagonists of the estrogen receptor alpha (ER-alpha) signaling pathway using the BG1 cell line - cell viability counter screen (AID 743081).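 Also: compound given together with 17beta-estradiol as the ER stimulus; nearly all actives have a fitted effect of over 45% in size.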
For another experiment, the target named is Aromatase (Homo sapiens) (UniProt P11511). The experiment can be described thus: qHTS assay to identify aromatase inhibitors (AID 743083). Also: nearly all actives have a fitted effect of over 55% in size.
Chain of Aromatase (Homo sapiens) (P11511 whole entry, looked up): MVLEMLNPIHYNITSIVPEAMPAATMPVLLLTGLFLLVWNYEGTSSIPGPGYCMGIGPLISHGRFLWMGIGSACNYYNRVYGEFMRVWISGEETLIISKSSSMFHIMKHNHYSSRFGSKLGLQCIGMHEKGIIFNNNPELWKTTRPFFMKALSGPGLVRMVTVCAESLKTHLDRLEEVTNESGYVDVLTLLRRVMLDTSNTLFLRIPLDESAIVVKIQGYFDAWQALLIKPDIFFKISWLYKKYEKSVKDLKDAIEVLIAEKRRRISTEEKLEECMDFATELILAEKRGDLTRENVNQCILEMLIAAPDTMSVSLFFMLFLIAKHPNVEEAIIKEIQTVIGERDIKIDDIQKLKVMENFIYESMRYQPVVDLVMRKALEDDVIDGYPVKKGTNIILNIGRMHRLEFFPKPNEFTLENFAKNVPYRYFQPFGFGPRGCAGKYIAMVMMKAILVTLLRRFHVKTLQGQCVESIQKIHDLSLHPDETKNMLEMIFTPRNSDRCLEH
Experiment [12] can be described thus: qHTS assay to identify aromatase inhibitors - cell viability counter screen (AID 743084).
Experiment [13] concerns the target Androgen receptor (Homo sapiens) (UniProt P10275). The experiment can be described thus: qHTS assay to identify small molecule antagonists of the androgen receptor (AR) signaling pathway (AID 743035; active = well fitted inhibition curve with a large enough effect in the signal ratio in the repeat runs, not every such curve was filed as active; inconclusive = weak or mixed curves, or effect the other way; inactive = no such curve, though single readings can be large or run the other way; the % refers to the signal ratio). In outline:
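Antagonism is scored as loss of R1881-driven beta-lactamase reporter expression in HEK293 cells carrying the reporter under a UAS element, after 16 h co-treatment at 37C and a 2 h room-temperature FRET substrate read.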

Experiment [14] shares this target. Put plainly: qHTS assay to identify small molecule agonists of the androgen receptor (AR) signaling pathway (AID 743036; active = well fitted activation curve with a large enough effect in the signal ratio in the repeat runs, with a control signal flat, not every such curve was filed as active; inconclusive = weak or mixed curves, or effect the other way; inactive = no such curve, though single readings can be large or run the other way; the % refers to the signal ratio). In outline:
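Activation was read as beta-lactamase FRET signal from LiveBLAzer B/G substrate, added for 2 h at room temperature. Before that, GeneBLAzer AR-UAS-bla GripTite (HEK293) cells had 16 h compound exposure at 37C.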

Experiment [15] shares this target. The experiment can be described thus: qHTS assay to identify small molecule antagonists of the androgen receptor (AR) signaling pathway using the MDA cell line (AID 743042; also: nearly all actives have a fitted effect of over 55% in size). In outline:
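MDA-kb2 breast carcinoma cells carrying MMTV-luciferase (AR/GR responsive) were co-treated with compounds and the agonist R1881 for 16 h at 37C. Inhibition read as ONE-Glo luminescence; CellTiter-Fluor fluorescence measured in parallel for cytotoxicity.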

The target in experiment [16] is Estrogen receptor (Homo sapiens) (UniProt P03372). The experiment can be described thus: qHTS assay to identify small molecule antagonists of the estrogen receptor alpha (ER-alpha) signaling pathway (AID 743069; active = well fitted curve in the direction sought with a large enough effect in the signal ratio in the repeat runs, not every such curve was filed as active; inconclusive = weak or mixed curves, or effect the other way; inactive = no such curve, though single readings can be large or run the other way; the % refers to the signal ratio). Summed up:
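HEK293 ER-alpha-UAS-bla GripTite cells, held overnight in 2% charcoal-stripped FBS, 5,000 cells/well, preincubated 4 h, then compound plus 17beta-estradiol for 18 h at 37C. Beta-lactamase read by LiveBLAzer B/G FRET substrate, 2 h at room temperature.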

Experiment [17] has the same target. Put plainly: qHTS assay to identify small molecule agonists of the estrogen receptor alpha (ER-alpha) signaling pathway (AID 743075; calls by dose curve; also: potency is read from the fitted curve at half-maximal effect).
Experiment [18] has the same target. The experiment can be described thus: qHTS assay to identify small molecule agonists of the estrogen receptor alpha (ER-alpha) signaling pathway using the BG1 cell line (AID 743079). Also: potency is read from the fitted curve at half-maximal effect. As to all read-outs here: nearly all actives have a fitted effect of over 20% in size. The settings on record: BG1Luc4E2 cells, ERE-luciferase agonist, 22 h; for activation: at 70.3 µM (top of the series).
A short description of experiment [19]: qHTS assay to identify small molecule antagonists of the estrogen receptor alpha (ER-alpha) signaling pathway using the BG1 cell line (AID 743080; calls by dose curve;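 also: BG1 cells stimulated with 17beta-estradiol alongside compound; nearly all actives have a fitted effect of over 25% in size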). Summed up:
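Luminescence from a 4×ERE-luciferase reporter in BG1-Luc-4E2 cells served as read-out. Cells, pre-cultured 5 days in stripped-serum phenol-red-free medium, were exposed to compound with 17beta-estradiol co-stimulation for 21.5 h at 37 C.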

A number with no mark means an inactive call. Active and inactive are the calls of the source. Unless noted, calls follow the shape of the dose curve; as a rule, active = well fitted curve in the direction sought with a large enough effect in the repeat runs; inconclusive = weak or mixed curves; inactive = no such curve, though single readings can be large; an effect the other way counts as inactive or inconclusive.
% is scaled to controls: 0 for no effect and ±100 for the full control effect.

Chain of Androgen receptor (Homo sapiens) (P10275 whole entry, looked up): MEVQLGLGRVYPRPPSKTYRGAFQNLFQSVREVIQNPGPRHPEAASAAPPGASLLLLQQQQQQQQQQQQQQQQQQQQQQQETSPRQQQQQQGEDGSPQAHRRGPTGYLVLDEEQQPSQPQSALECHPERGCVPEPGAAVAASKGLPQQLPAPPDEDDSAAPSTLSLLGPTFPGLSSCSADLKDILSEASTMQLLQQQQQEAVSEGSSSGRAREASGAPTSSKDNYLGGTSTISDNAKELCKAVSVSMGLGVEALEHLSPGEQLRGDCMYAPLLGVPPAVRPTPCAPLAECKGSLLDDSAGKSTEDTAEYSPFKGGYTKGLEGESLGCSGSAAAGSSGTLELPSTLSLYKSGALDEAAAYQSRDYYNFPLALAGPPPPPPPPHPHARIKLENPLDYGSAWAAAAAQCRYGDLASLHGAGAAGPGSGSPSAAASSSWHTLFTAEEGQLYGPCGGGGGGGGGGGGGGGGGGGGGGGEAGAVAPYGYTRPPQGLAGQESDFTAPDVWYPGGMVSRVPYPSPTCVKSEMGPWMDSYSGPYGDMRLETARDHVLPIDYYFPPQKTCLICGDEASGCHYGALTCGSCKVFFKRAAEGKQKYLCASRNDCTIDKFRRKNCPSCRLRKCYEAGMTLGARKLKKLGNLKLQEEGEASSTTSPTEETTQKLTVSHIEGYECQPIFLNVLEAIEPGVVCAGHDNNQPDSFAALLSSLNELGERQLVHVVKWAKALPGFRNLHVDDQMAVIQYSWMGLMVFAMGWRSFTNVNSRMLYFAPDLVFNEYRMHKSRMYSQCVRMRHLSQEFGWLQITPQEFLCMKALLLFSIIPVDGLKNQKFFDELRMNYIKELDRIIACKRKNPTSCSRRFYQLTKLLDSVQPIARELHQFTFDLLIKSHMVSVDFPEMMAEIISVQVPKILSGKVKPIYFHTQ
Chain of Estrogen receptor (Homo sapiens) (P03372 whole entry, looked up): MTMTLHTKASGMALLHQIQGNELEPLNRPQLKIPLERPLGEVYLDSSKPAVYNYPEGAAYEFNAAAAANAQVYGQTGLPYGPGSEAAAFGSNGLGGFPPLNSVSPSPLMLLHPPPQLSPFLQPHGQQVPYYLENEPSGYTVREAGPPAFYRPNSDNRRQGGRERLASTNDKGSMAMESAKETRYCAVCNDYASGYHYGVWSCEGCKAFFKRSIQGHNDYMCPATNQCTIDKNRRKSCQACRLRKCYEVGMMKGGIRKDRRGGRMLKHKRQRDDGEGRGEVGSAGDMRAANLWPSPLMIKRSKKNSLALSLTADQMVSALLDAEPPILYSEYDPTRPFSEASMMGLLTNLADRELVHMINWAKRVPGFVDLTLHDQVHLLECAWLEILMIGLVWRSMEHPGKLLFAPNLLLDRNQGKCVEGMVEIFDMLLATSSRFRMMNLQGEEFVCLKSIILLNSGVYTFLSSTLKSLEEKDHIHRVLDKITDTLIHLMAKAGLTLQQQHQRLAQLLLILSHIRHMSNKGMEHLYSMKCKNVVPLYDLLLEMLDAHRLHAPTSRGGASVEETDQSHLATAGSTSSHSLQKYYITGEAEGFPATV

With `CC(=NC#N)N(C)Cc1ccc(Cl)nc1`, the Potency entry in experiment [1], in [2], in [3], in experiment [4], in [5] and in [6] was “inactive” each time. Besides, the Potency entry (in experiment [7]; in experiment [8]; in experiment [9]; in experiment [10]; in experiment [11]; with Aromatase (Homo sapiens)) was “inactive” each time. Moreover, in experiment [12], the Potency result is “inactive”.

Regarding `COC(=O)c1ccc(CBr)cc1`, the Potency entry in experiment [1], in [2], in [3], in experiment [4], in [5] and in experiment [13] was “inactive” throughout. The Potency entry in experiment [6], in [15], in experiment [7], in experiment [9], in [16] and in experiment [17] was “inactive” in each case. The Potency entry (in experiment [11]; with Aromatase (Homo sapiens); in experiment [12]) was “inactive” throughout. Further, the molecule was called inactive in experiment [14]. In addition, the Potency in [18] was 6.94 µM (active).

With `CCOP(=S)(OCC)SCCl`, the Potency entry in experiment [1], in experiment [2], in [3], in [4], in [5] and in experiment [13] was “inactive” in each case. Besides, the Potency result in experiment [6], in experiment [15], in [7], in experiment [8], in experiment [9] and in experiment [17] was “inactive” each time. Further, the Potency entry in [19] and in [11] was “inactive” throughout. Besides, the molecule was classed as inactive in [14]. Also, the activation in [18] was 9.52%.

Regarding `CN=CNc1ccc(C)cc1C`, the Potency result in experiment [1], in [2], in [3], in experiment [4], in [5] and in experiment [6] was “inactive” throughout. Besides, the Potency result in experiment [7], in experiment [8], in experiment [9], in experiment [16], in experiment [10] and in experiment [17] was “inactive” in each case. In addition, the Potency result (in [19]; in experiment [11]; with Aromatase (Homo sapiens); in experiment [12]) was “inactive” in each case. The activation in [18] was 15.7%.

Turning to `CC[C@H](N)c1ccccc1`, the Potency result in experiment [1], in [2], in experiment [3], in [4], in experiment [5] and in [13] was “inactive” throughout. Further, the Potency entry in [6], in experiment [15], in experiment [7], in experiment [8], in [9] and in experiment [17] was “inactive” each time. Besides, the Potency result (in experiment [19]; in experiment [11]; in the experiment with Aromatase (Homo sapiens); in experiment [12]) was “inactive” in each case. The molecule was classed as inactive in experiment [14]. Besides, in experiment [18], the activation was 0.171%.

In the case of `CCOC(=O)CCl`, the Potency entry in experiment [1], in experiment [2], in experiment [3], in [4], in [5] and in experiment [6] was “inactive” in each case. Also, the Potency entry in [7], in [8], in experiment [9], in experiment [16], in experiment [10] and in [17] was “inactive” in each case. Besides, the Potency entry (in [19]; in experiment [11]; in the experiment with Aromatase (Homo sapiens); in [12]) was “inactive” throughout. Further, in experiment [18], the activation is 26.5%.

On to `Oc1ccc(Cc2ccc(O)cc2)cc1`, for which the Potency entry in experiment [1], in experiment [2], in experiment [3], in experiment [5], in [6] and in experiment [7] was “inactive” in each case. Besides, the Potency entry (in experiment [8]; in experiment [10]; in [19]; in experiment [11]; with Aromatase (Homo sapiens); in [12]) was “inactive” each time. The Potency is 15.6 µM [inconclusive] (active) in experiment [17] and 2.45 µM (active) in experiment [18].

For `CCCC(C)C1(CC)C(=O)N=C(S)NC1=O` (centres undefined), the Potency entry in [1], in experiment [2], in experiment [3], in experiment [4], in [5] and in experiment [6] was “inactive” each time. For the same molecule, the Potency entry (in experiment [7]; in experiment [9]; in experiment [10]; in [11]; with Aromatase (Homo sapiens); in experiment [12]) was “inactive” each time.
